# Only some compounds are listed: those with a hit (about 8.8% of all), similar ones and a draw of the others.
# KB-3-1 tox: qHTS assay for MDR1-selective chemotherapeutics: Primary screen using the parental adenocarcinoma cell KB-3-1; KB-3-1 viability, CellTiter-Glo ATP luminescence, 72 h; Potency, µM (doses to about 46.1 µM), actives largely listed as cytotoxic; 1.4% of 400,000 active; AID 1347075, 2019; note: potency is the fitted concentration of half-maximal effect; nearly all actives have a fitted effect of over 60% in size
#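 Luminescent ATP read-out (CellTiter-Glo) measures survival of drug-naive KB-3-1 cells after 72 h compound exposure at 37 °C. Titration series was screened from lowest to highest concentration, with DMSO vehicle plates as background controls.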
# HT1080 IDH1KD tx: qHTS for induction of synthetic lethality in tumor cells producing 2HG: qHTS for the HT-1080-IDH1KD cell line; HT-1080 IDH1 knockdown viability, ATP luminescence, 48 h; Potency, µM (series often up to 46.1 µM), for inactives: top-dose activity, negative = toxicity, actives largely listed as cytotoxic; 2% of 360,000 active; AID 686971, 2013;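 note: potency is the fitted concentration of half-maximal effect; 0% = DMSO wells and -100% = cell-free medium wells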
#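 IDH1KD HT-1080 cells, 750/well, RPMI + 5% FBS; compound pinned after 2 h settling; 48 h, 37 °C; CellTiter-Glo luminescence; % activity normalised to DMSO and no-cell wells; curves fitted, classed by r2 and efficacy.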
# KB-V1 MDR tox: qHTS assay for MDR1-selective chemotherapeutics: Primary screen using the drug-selected MDR subline cells KB-V1 | KB-V1 MDR cells viability, CellTiter-Glo, 72 h | Potency, µM (top dose mostly 46.1 µM), most hits filed as cytotoxic | 3.4% of 400,000 active | AID 1347076, 2019; note: potency is the fitted concentration of half-maximal effect; nearly all actives have a fitted effect of over 60% in size
#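 Cytotoxicity toward P-gp-expressing KB-V1 cells was determined as loss of CellTiter-Glo luminescence after 72 h at 37 degrees C. Compounds were tested in quantitative HTS format across a concentration range, with curves fitted to normalized data.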
# HT1080NT lethal: qHTS for induction of synthetic lethality in tumor cells producing 2HG: qHTS for the HT-1080-NT fibrosarcoma cell line; HT-1080-NT fibrosarcoma viability, CellTiter-Glo ATP luminescence, 48 h; Potency, µM (titrated, usually from 46.1 µM), without a hit: at the top dose activity, negative = less viability, usual class: cytotoxic; 1.6% of 360,000 active; AID 686970, 2013;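 note: NT is the 2HG producing partner of a matched IDH1 knockdown line; potency is the fitted concentration of half-maximal effect; 0% = DMSO-treated cells and -100% = media-only wells without cells; nearly all actives have a fitted effect of over 55% in size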
#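 Fibrosarcoma NT cells, 750 per well in 5% FBS RPMI, were exposed to compound for 48 hours. Viability: CellTiter-Glo luminescence.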
# IL-1B inflam inh: qHTS for Inhibitors of Inflammasome Signaling: IL-1-beta AlphaLISA Primary Screen. THP-1 LPS/ATP IL-1B secretion, AlphaLISA, 16 h; stronger effect = lower value. activity change, % at 57.5 µM. 4.7% of 360,000 active. AID 743279, 2014; in the data active = activity change below about -50%; inconclusive = mostly about -30% to -49%
#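 Secreted IL-1B measured by AlphaLISA bead assay after 16 h compound exposure of THP-1 cells; compounds (final up to 57.5 uM) added 1 h before LPS (250 ng/mL) and ATP (1.25 mM) stimulation; lower signal means less secretion.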
# Starred values were filed as active, the others as inactive; i = inactive; ? = inconclusive; / = no result given; [ ] = dose if it differs, or a comment. Unless noted, calls come from the whole dose curve; as a rule, active = well fitted curve in the direction sought with a large enough effect; inconclusive = small, poorly fitted or top-dose-only effect, or another doubt; inactive = no such curve, though single readings can be large; an effect the other way counts as inactive or inconclusive. Unless noted, % is set by controls: 0 for no effect and ±100 for the full control effect.
SMILES,KB-3-1 tox,HT1080 IDH1KD tx,KB-V1 MDR tox,HT1080NT lethal,IL-1B inflam inh
COc1ccc(-c2coc3c(C(=O)NCc4cccs4)cccc23)c(C)c1,?,?,i,?,-53*
Cn1ccc2cc3c(cc21)CCN3C(=O)Nc1cccnc1,i,12%,?,12%,-8
O=C(N/N=C/c1cccn1-c1cccc(C(=O)O)c1)Nc1ccccc1,i,13%,i,7%,0
Cc1cccc2cc(C#N)c(NCCCNS(=O)(=O)c3ccc(Cl)cc3)nc12,?,?,9.2µM*,?,-24
CC(C)CNC(C(=O)Nc1ccc([N+](=O)[O-])cc1Br)c1ccccc1 (stereo not drawn),i,-3%,i,-4%,7
CC(=O)c1cccc(NC(=S)NCCc2ccc(Cl)cc2)c1,?,0%,18µM*,-3%,-92*
COc1ccc(-c2cc3c(=O)n(CC(=O)Nc4ccc(Cl)cc4)ncn3n2)cc1,i,11%,?,2%,25
Cc1ccc(S(=O)(=O)N2CCN(C(C)C(=O)Nc3ccccc3-c3ccccc3)CC2)cc1 (stereo not drawn),i,-7%,3.7µM*,-3%,0
Cc1cccc(C)c1NC(=O)C(CCc1ccccc1)n1c(=O)c(-c2cc3ccccc3[nH]2)nc2ccccc21 (stereo not drawn),?,?,21µM*,?,-12
Cc1csc(=O)n1CCC(=O)N(C)Cc1c(F)cccc1Cl,i,1%,i,11%,11
COc1ccc2[nH]c3c(NCCCOC(C)C)ncnc3c2c1,i,?,?,?,-67*
CCc1ccc(CNCc2c(C(=O)O)c(C)n(Cc3c(F)cccc3Cl)c2C)cc1,i,/,i,/,/
COc1cccc(N2CCN(c3ncccn3)CC2)c1,i,0%,?,0%,5
C[C@@H]1CN([C@H](C)CO)C(=O)Cc2cc(NC(=O)Cn3cnnn3)ccc2O[C@@H]1CN(C)Cc1ccc(Cl)c(Cl)c1,i,-16%,i,-2%,-59*
O=C(Nc1sc2c(c1C(=O)O)CCCCC2)c1ccccc1F,12µM*,?,i,?,-1
C=CCc1cccc(/C=N/NC(=O)CNc2ccccc2OC)c1O,?,18µM*,?,?,253
COCCNC(=O)C1(C)CCCN(C(=O)c2cccc(Cl)c2)C1 (stereo not drawn),i,0%,i,-1%,5
S=C(Nc1ccc(Br)cc1)N1CCn2cccc2C1c1cccnc1 (stereo not drawn),i,-26%,i,-5%,-65*
CC(C)C[C@H]1CN(CCCC[C@H]2CNC(=O)C(=O)N2CC2CCCCC2)C(=O)C(=O)N1CCc1ccccc1,i,-6%,i,-4%,0
O=C1C=C(c2cccc(CO)c2)C[C@@H](c2ccc(Cl)cc2)C1,i,-5%,i,1%,-25
CC(=NNc1ccc([N+](=O)[O-])cn1)c1ccc(N)cc1,i,1%,i,-2%,?
O=C(C[n+]1ccccc1)Nc1cc(C(F)(F)F)ccc1Cl,i,-10%,i,-6%,-9
COc1cc(-c2nc(S(=O)(=O)c3ccc(C)cc3)c(N(C)C)o2)cc(OC)c1OC,i,-15%,?,-11%,-51*
CC(=O)Nc1cccc(-c2csc(Nc3ccccn3)n2)c1,i,-25%,i,?,-13
Cc1ccc(NC(=O)CN2C(=O)NC3(CCC(C)CC3)C2=O)c(Cl)c1 (stereo not drawn),i,?,18µM*,-8%,9
SMILES,KB-3-1 tox,HT1080 IDH1KD tx,KB-V1 MDR tox,HT1080NT lethal,IL-1B inflam inh
COc1ccc(-n2nc3c(c2NC(=O)c2c(-c4ccccc4Cl)noc2C)CS(=O)(=O)C3)cc1,i,0%,9.2µM*,-4%,0
CCc1c(C)sc2nc3c(C(=O)N4CCOCC4)cc(C(=O)c4cc(F)ccc4O)cn3c(=O)c12,i,?,i,-22%,-76*
CC1=NC(C)(C)Cc2ccccc21,i,1%,i,4%,-21
O=c1n(Cc2ccc(Cl)cc2)c2sc3c(c2c2ncnn12)CCCC3,?,3%,?,0%,-20
COc1ccc2cc(C(=O)/C=C/c3cc(OC)c(O)c(OC)c3)ccc2c1,?,16µM*,i,21µM*,-98*
COc1cc2c(cc1NC(=O)c1cccc(F)c1)CCCC2,i,6%,23µM*,6%,-3
Cc1c(N2C(=O)/C(=C3/C(=O)N(C)c4ccccc43)SC2=S)c(=O)n(-c2ccccc2)n1C,i,-19%,i,5%,11
CCOc1ccccc1NS(=O)(=O)c1ccc(OC)c(OC)c1,i,0%,26µM*,-9%,6
COc1cccc(C(=O)NCCCN2CCN(CCCNC(=O)c3cccc(OC)c3)CC2)c1,i,17%,i,13%,-8
Cc1nnc(N2C(=O)c3oc4ccccc4c(=O)c3C2c2ccc(F)cc2)s1 (stereo not drawn),i,/,i,/,/
c1ccc(CCNc2nc(-c3ccccn3)nc3ccccc23)cc1,12µM*,?,i,-27%,-101*
CCOC(=O)c1cc(NC(=O)N(C)C2CCCCC2)c(C)nc1C,i,-1%,i,17%,37
COc1cc(C(=O)N(CCc2ccccc2)C2=CC3CCC(C2)N3C)cc(OC)c1OC (stereo not drawn),i,17%,i,?,29
N#Cc1cn(Cc2ccco2)c(=O)[nH]c1=O,i,-2%,?,2%,9
Cc1ccc2nc(-c3ccccn3)c(Nc3ccccc3C)n2c1,?,13µM*,0.73µM*,13µM*,72
CCOc1ccc(-c2c(C(=O)N/N=C/c3c[nH]c4ccccc34)nnn2-c2nonc2N)cc1,i,-30%,i,-25%,0
COc1ccc(/C=C/C(O)=C2/C(=O)NC3(C)CC2c2ccccc2O3)c(OC)c1OC (stereo not drawn),?,?,i,?,-20
O=C(CCN1CCN(C/C=C/c2ccccc2)CC1)Nc1ccc(Cl)cc1,i,2%,?,1%,i
COc1ccc(N2CCN(C(=O)c3cnc(N4CCOCC4)c4ccccc34)CC2)cc1,i,/,i,/,/
O=C(c1ccc2c(c1)N(Cc1ccc(Cl)cc1)C(=O)c1ccccc1S2(=O)=O)N1CCCC1,i,/,i,/,/
NC(=O)NC(CC(=O)OCC(=O)Nc1nnc(-c2ccccc2)o1)c1ccc(Cl)cc1 (stereo not drawn),i,0%,i,12%,0
COc1cc(C#N)ccc1OCC(=O)Nc1ccc(C)c(S(=O)(=O)N2CCOCC2)c1,i,-6%,8.2µM*,-6%,-24
Cn1c(=O)[nH]c(=O)c2cc(C(=O)c3cc(F)ccc3O)cnc21,i,0%,?,-24%,26
COCCN(C(=O)COC(=O)CCOc1ccccc1)c1c(N)n(Cc2ccccc2)c(=O)[nH]c1=O,i,4%,?,2%,-1
